Data published in PubChem BioAssay.

Assay: optical density change of DRC41 E. coli – strain DRC41, OD650, 24 h, E. coli filamentation project, primary screen (AID 1093);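 note: MC1000 strain lacking acrAB efflux and sulA so SOS filamentation is blocked; test concentration not given here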
Details: E. coli DRC41 growth, higher = more signal, called active from +8 up or from −8 down

z-score, inactive:
O=c1cccc(CCc2ccccc2)o1 -0.97
COc1ccc([Si](C)(C)[C@H]2[C@H](CCn3cc(CCO)nn3)O[C@@]3(C(=O)N(Cc4ccc(N5CCOC5=O)cc4)c4ccccc43)[C@@H]2C)cc1 1.01
C=CC[C@@H](OC(=O)Nc1ccc(OC)cc1)c1ccc(O)c2ccccc12 1.05
CC(c1ccccc1)C(O)C1C=CC2C(=O)NC(=O)C2N1Nc1ccccn1 (stereo unspecified) -0.88
CC(C)CNC(=O)[C@@H]1c2ccccc2C(=O)N(Cc2cc(C(F)(F)F)cc(C(F)(F)F)c2)[C@H]1c1ccc(CO)cc1 -0.381
C[C@]1(C(=O)NCc2ccccc2)c2ccccc2C(=O)N(Cc2cc(F)cc(C(F)(F)F)c2)[C@H]1c1ccc(CO)cc1 0.808
O=C1O[C@H](c2ccccc2)[C@H](c2ccccc2)N2[C@H]1[C@@H](C(=O)Nc1nc3ccccc3s1)[C@]1(C(=O)Nc3ccccc31)[C@H]2c1ccc(O)cc1 0.071
CN(C)CCCNC(=O)[C@@]1(Cc2ccccc2I)c2ccccc2C(=O)N(Cc2ccccc2C(F)(F)F)[C@H]1c1ccc(CO)cc1 -0.971
CCCCCN1CC=CC23O[C@@H]4C=CCOC(=O)[C@@H]4[C@H]2C(=O)N(CCCO)[C@@H]3C1=O (stereo partly specified) 3.09
C=C(CCCC)/C(=C/C[C@H](OC(C)=O)c1ccc(CO)o1)c1cnc2ccccc2c1 0.111
CC(C)NC(=O)[C@@]1(Cc2ccccc2I)c2ccccc2C(=O)N(Cc2ccccc2)[C@H]1c1ccc(CO)cc1 -0.408
O=C1C2C=CC(C(O)c3ccc(B(O)O)cc3)N(Nc3ccccc3)C2C(=O)N1c1ccccc1 (stereo unspecified) -1.2
O=C1C[C@]2(c3ccc([N+](=O)[O-])cc3)C(=O)N(CC(F)(F)F)c3cc(CO)ccc3[C@H]2N1CC12CC3CC(CC(C3)C1)C2 -0.577
N#Cc1ccc(NN2C(C(O)c3cccs3)C=CC3C(=O)N(c4ccccc4)C(=O)C32)cc1 (stereo unspecified) -0.445
COCCOC(=O)N1C(=O)[C@@]2(c3cc(C#CCNC(N)=O)ccc31)[C@H](C(=O)N1CCc3cc(OC)c(OC)cc3C1)[C@H]1C(=O)O[C@H](c3ccccc3)[C@H](c3ccccc3)N1[C@@H]2c1ccc(OCCO)cc1 0.692
CC(=O)Nc1cc(Br)ccc1C(=O)O -0.18
C=CCOC(=O)[C@@H]1[C@H]2C(=O)O[C@H](c3ccccc3)[C@H](c3ccccc3)N2[C@H](c2ccc(OCCOC(=O)[C@@H]3C[C@@H]4C(=O)N[C@@H](Cc5ccccc5)C(=O)N4[C@@H]3c3cccc(OCCO)c3)cc2)[C@@]12C(=O)Nc1ccc(I)cc12 0.0087
[N-]=[N+]=NCc1ccccc1C[C@]1(C(=O)O)N=C(c2ccc(OCCCO)cc2)O[C@H]1c1ccccc1CN=[N+]=[N-] -0.292
NCCCCCNC(=O)[C@H]1C[C@H]2C(=O)NCC(=O)N2[C@H]1c1cccc(OCCO)c1 0.946
COc1cc2c(cc1OC)CN(C(=O)[C@@H]1[C@H]3C(=O)O[C@H](c4ccccc4)[C@H](c4ccccc4)N3[C@H](c3ccccc3OCCO)[C@@]13C(=O)Nc1ccc(C#CCNC(N)=O)cc13)CC2 0.912
C=C(COC)C(=O)CC[C@H](OC(C)=O)c1cccc(OCCO)c1 0.896
CCOC(=O)C[C@H]1[C@H](OC(=O)Cc2ccc3c(c2)OCO3)[C@@H](NC(=O)C2CCCCC2)c2cc(OCCCO)ccc2N1C(=O)Cc1ccc(OC)cc1 1.21
COCCOC(=O)N1C(=O)[C@@]2(c3cc(C#CCNC(N)=O)ccc31)[C@H](c1ccc(OCCO)cc1)N1[C@H](c3ccccc3)[C@H](c3ccccc3)OC(=O)[C@H]1[C@@H]2C(=O)N1CCc2cc(OC)c(OC)cc2C1 0.196
COCCOC(=O)N1C(=O)[C@@]2(c3cc(C#CC4(O)CCCCCC4)ccc31)[C@H](C(=O)N1CCCCCCC1)[C@H]1C(=O)O[C@H](c3ccccc3)[C@H](c3ccccc3)N1[C@@H]2c1ccccc1OCCO 0.431
C=C(COC)/C(=C/C[C@H](OC(=O)c1ccncc1)c1cccc(OCCO)c1)c1cc(C(=O)OC)ccc1OC 0.973
COc1c(C)cc(-c2cc3c(c(-c4ccc(Oc5ccccc5)cc4)n2)[Si](C(C)C)(C(C)C)OC3)cc1C -1.38
CCOC(=O)C1=CCC(c2ccc(C#N)cc2)N(S(=O)(=O)c2ccc(C)cc2)C1 (stereo unspecified) 0.394
CCOC(=O)C1=C[C@@H](C(C)C)N(S(=O)(=O)c2ccc(C)cc2)[C@H]1c1ccc(C(C)C)cc1 -0.35
CCOC(=O)C1=CCC(C(C)(C)C)N(S(=O)(=O)c2ccc(C)cc2)C1 (stereo unspecified) -0.756
CCCCC=C[C@@H](NC(=O)c1ccco1)c1ccccc1 -0.675
CC(C)(C)N1CC=CC23O[C@@H]4C=CCOC(=O)[C@@H]4[C@H]2C(=O)N(CCCCCO)[C@@H]3C1=O (stereo partly specified) 0.385
O=C1C=CC(=O)[C@@H]2CC(COc3ccccc3)=C3[C@@H](CCc4ccccc4)OB(O)C[C@@H]3[C@H]12 -0.125
Cc1ccccc1C(O)C1C=CC2C(=O)N(C)C(=O)C2N1N1CCCCC1 (stereo unspecified) -1.24
CCOC(=O)C[C@H]1[C@H](OC(=O)c2ccc(C(=O)c3ccccc3)cc2)[C@@H](NC(=O)C2CCCCC2)c2cc(OCCCO)ccc2N1C(=O)c1ccccc1 -1.15
Cc1ccc(S[C@]2(C(=O)NCC(C)C)CC(=O)N(Cc3ccccc3Cl)[C@@H]2c2ccc(CO)cc2)cc1 -0.0077
COc1cccc(C(=O)O[C@H]2CC[C@]3(C)C4=C(CCC3C2(C)C)[C@]2(C)CC[C@H]([C@H](C)CCCC(C)C)[C@@]2(C)CC4)c1 (stereo partly specified) 2.43
